Assay results taken from PubChem BioAssay (Tox21).
Records with an inconclusive call do not appear. Calls of active or inactive are those of the source. Unless noted, calls follow the shape of the dose curve; as a rule, active = well fitted curve in the direction sought with a large enough effect in the repeat runs; inconclusive = weak or mixed curves; inactive = no such curve, though single readings can be large; an effect the other way counts as inactive or inconclusive.

Legend:
[1] = qHTS assay to identify small molecule agonists of the hypoxia (HIF-1) signaling pathway - cell viability counter screen (AID 1224844; calls by dose curve; also: nearly all actives have a fitted effect of over 50% in size)
Method in brief: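 ME-180 HRE-bla cells, 2,000/well, 0.5% dialyzed FBS; 5 hr settle, 17 hr compound at 37C/5% CO2; CCF4-AM reporter read first, then CellTiter-Glo luminescence after 30 min RT.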

[2] = qHTS assay to identify small molecule agonists of H2AX (AID 1224845; active = well fitted activation curve with a large enough effect in the signal ratio in the repeat runs, not every such curve was filed as active; the % refers to the signal ratio)
Method in brief: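 Phospho-H2AX Ser139 measured by HTRF (ex 320 nm; em 665 and 620 nm) after 24 hr antibody incubation. Compounds, 15 concentrations, 0.76% DMSO, were applied to CHO-K1 cells for 3hr at 37C before lysis.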

[3] = qHTS assay to identify small molecule agonists of the hypoxia (HIF-1) signaling pathway (AID 1224846; active = well fitted activation curve with a large enough effect in the signal ratio in the repeat runs, not every such curve was filed as active; the % refers to the signal ratio)
Method in brief: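 Cell line: CellSensor HRE-bla ME-180; 2,000 cells/well; 0.5% dialyzed FBS; 5 h preincubation; DMSO compound pin transfer; 17 h, 37C, 5% CO2; CCF4-AM added; bla FRET signal scored for activation.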

[4] = qHTS assay to identify small molecule agonists of H2AX - cell viability counter screen (AID 1224847; calls by dose curve; also: top concentration of the series differs between compounds; nearly all actives have a fitted effect of over 30% in size)
Method in brief: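 We seed wild-type CHO-K1 cells overnight, treat them for 3 hr at 37C with compounds in 15-concentration series, and quantify remaining viability by CellTiter-Glo luminescence.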

[5] = qHTS assay to identify small molecule antagonists of the estrogen related receptor (ERR) signaling pathway from Tox21 library (AID 1224848); also: nearly all actives have a fitted effect of over 50% in size
Method in brief: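 Reading was by luminescence 30 min after ONE-Glo addition. Before that, ERR cells at 2,000 per well had rested 6 h at 37 C/5% CO2 and then received pin-tooled compounds in DMSO for 18 h at 37 C.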

[6] = qHTS assay to identify small molecule agonists of the estrogen related receptor (ERR) signaling pathway from Tox21 library (AID 1224849; calls by dose curve; also: nearly all actives have a fitted effect of over 15% in size); settings: ERR reporter cell line, ONE-Glo luciferase, 18 h; at 92.4 µM (top of the series) unless noted
Method in brief: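 ERR cells, 6 h pre-incubation 37 C/5% CO2; cpd in DMSO pinned; 18 h 37 C; ONE-Glo added, 30 min RT; luminescence read. Agonist mode, qHTS.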

[7] = qHTS RealTime-Glo MT Cell Viability Assay in HepG2 cells - 24 hour (AID 1224867); also: nearly all actives have a fitted effect of over 50% in size
Method in brief: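 Compound treatment began 5 h after plating HepG2 cells (600/well) with NanoLuc luciferase and prosubstrate. Plates stayed at 37 C for 40 h; luminescence was captured at six time points, 0 h through 40 h.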

[8] = qHTS RealTime-Glo MT Cell Viability Assay in HEK293 cells - 32 hour (AID 1224868); also: top concentration of the series differs between compounds; nearly all actives have a fitted effect of over 50% in size
Method in brief: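 Quantitative high-throughput screen of the Tox21 10K library in HEK293: cells and RealTime-Glo reagents plated together, compound added at 5 h, luminescence monitored through 40 h at 37 C.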

[9] = A CellTox Green Cytotoxicity Assay to monitor cytotoxicity in HEK293 cells - 0 hour (AID 1224869); also: nearly all actives have a fitted effect of over 50% in size
Method in brief: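 Nonlytic real-time cytotoxicity: HEK293 + CellTox Green reagent plated, 5 h preincubation, pintool compound addition (23 nL in DMSO), 37 C for 40 h, fluorescence measured at successive time points.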

[10] = target: Thyrotropin receptor (Homo sapiens) (UniProt P16473); assay: qHTS assay to identify small molecule agonists of the thyroid stimulating hormone receptor (TSHR) signaling pathway (AID 1224843; calls by dose curve; also: nearly all actives have a fitted effect of over 45% in size)
Sequence of Thyrotropin receptor (Homo sapiens) (P16473 whole entry, looked up): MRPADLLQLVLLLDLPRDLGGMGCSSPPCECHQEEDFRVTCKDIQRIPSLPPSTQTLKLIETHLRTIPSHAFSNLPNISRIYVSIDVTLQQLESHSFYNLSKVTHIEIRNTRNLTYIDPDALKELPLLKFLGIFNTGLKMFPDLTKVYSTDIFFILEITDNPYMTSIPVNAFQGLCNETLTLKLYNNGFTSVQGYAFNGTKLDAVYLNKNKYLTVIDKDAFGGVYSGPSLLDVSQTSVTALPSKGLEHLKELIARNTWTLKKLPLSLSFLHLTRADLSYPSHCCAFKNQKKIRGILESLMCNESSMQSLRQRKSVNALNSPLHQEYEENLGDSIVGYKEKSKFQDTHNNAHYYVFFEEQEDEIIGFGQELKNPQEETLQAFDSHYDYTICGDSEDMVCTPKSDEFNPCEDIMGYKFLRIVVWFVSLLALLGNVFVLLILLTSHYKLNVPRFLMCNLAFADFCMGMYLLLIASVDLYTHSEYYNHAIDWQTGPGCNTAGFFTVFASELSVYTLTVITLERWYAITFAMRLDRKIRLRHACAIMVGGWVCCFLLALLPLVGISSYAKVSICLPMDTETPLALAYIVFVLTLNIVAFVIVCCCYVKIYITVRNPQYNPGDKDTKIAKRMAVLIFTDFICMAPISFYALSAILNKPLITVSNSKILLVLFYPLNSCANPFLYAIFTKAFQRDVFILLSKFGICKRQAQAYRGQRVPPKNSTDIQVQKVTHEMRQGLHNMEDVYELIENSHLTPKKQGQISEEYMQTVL
Method in brief: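 HEK293 cells stably bearing the thyrotropin receptor were plated at 800 cells/well and challenged with compound (30 min, RT). Accumulated cAMP was quantified via cAMP-d2 competing for cryptate-tagged antibody.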
% is scaled to controls: 0 for no effect and ±100 for the full control effect.

CCCCCCOC(=O)c1ccccc1O
inactive: Potency [1] | outcome [2] | outcome [3] | Potency [4] | Potency [5] | activity change, positive = activation [6] 8.56% | outcome [7] | Potency [8] | Potency [9]

CN(C)CCn1nnnc1SCC1=C(C(=O)O)N2C(=O)[C@@H](NC(=O)Cc3csc(N)n3)[C@H]2SC1
inactive: outcome [10] | Potency [1] | outcome [2] | outcome [7] | Potency [8] | Potency [9]

OC[C@H]1O[C@@H]2O[C@H]3[C@H](O)[C@@H](O)[C@@H](O[C@H]4[C@H](O)[C@@H](O)[C@@H](O[C@H]5[C@H](O)[C@@H](O)[C@@H](O[C@H]6[C@H](O)[C@@H](O)[C@@H](O[C@H]7[C@H](O)[C@@H](O)[C@@H](O[C@H]8[C@H](O)[C@@H](O)[C@@H](O[C@H]9[C@H](O)[C@@H](O)[C@@H](O[C@H]1[C@H](O)[C@H]2O)O[C@@H]9CO)O[C@@H]8CO)O[C@@H]7CO)O[C@@H]6CO)O[C@@H]5CO)O[C@@H]4CO)O[C@@H]3CO
inactive: Potency [1] | outcome [2] | outcome [3] | Potency [4] | Potency [5] | activity change, positive = activation [6] 0.681% [at 42.5 µM] | outcome [7] | Potency [8] | Potency [9]

CO
inactive: Potency [1] | outcome [2] | outcome [3] | Potency [4] | Potency [5] | activity change, positive = activation [6] -0.295% | outcome [7] | Potency [8] | Potency [9]

CC12CCC(CC1=O)C2(C)C (configuration not stated)
inactive: Potency [1] | outcome [2] | outcome [3] | Potency [4] | Potency [5] | activity change, positive = activation [6] 2.86% | outcome [7] | Potency [8] | Potency [9]

CC(=O)OC(C)(C)C
inactive: Potency [1] | outcome [2] | outcome [3] | Potency [4] | Potency [5] | activity change, positive = activation [6] 0.24% | outcome [7] | Potency [8] | Potency [9]

NCC[C@H](O)C(=O)N[C@@H]1C[C@H](N)[C@@H](O[C@H]2O[C@H](CN)[C@@H](O)[C@H](O)[C@H]2O)[C@H](O)[C@H]1O[C@H]1O[C@H](CO)[C@@H](O)[C@H](N)[C@H]1O
inactive: activation [10] -3.02% [at 0.349 µM] | activity change, negative = cytotoxicity [1] 3.37% [at 0.29 µM] | activation (H2AX phosphorylation) [2] 0.216% [at 0.582 µM] | activity change, negative = cytotoxicity [7] 1.55% [at 0.29 µM] | activity change, negative = cytotoxic [8] 4.99% [at 0.29 µM] | cytotoxicity [9] -5.15% [at 0.29 µM]

Cc1nccn1CC1CCc2c(c3ccccc3n2C)C1=O (configuration not stated)
inactive: outcome [10] | Potency [1] | outcome [2] | Potency [4] | outcome [7] | Potency [8] | Potency [9]

CCCCCCCCC=O
inactive: Potency [1] | outcome [2] | outcome [3] | Potency [4] | Potency [5] | activity change, positive = activation [6] -1.48% | outcome [7] | Potency [8] | Potency [9]

CC(C)(C)C(=O)/C=C/c1ccc(Cl)cc1
inactive: outcome [10] | Potency [1] | outcome [3] | Potency [4] | Potency [5] | activity change, positive = activation [6] 1.54% | outcome [7] | Potency [9]

CCC(C)OC(=O)N1CCCCC1CCO (configuration not stated)
inactive: Potency [1] | outcome [2] | outcome [3] | Potency [4] | Potency [5] | activity change, positive = activation [6] 2.44% | outcome [7] | Potency [8] | Potency [9]

C1=C\CC/C=C\CC/C=C\CC/1
inactive: Potency [1] | outcome [2] | outcome [3] | Potency [4] | Potency [5] | activity change, positive = activation [6] 2.93% | outcome [7] | Potency [8] | Potency [9]

C=C(C)C1CC=C(C)C(O)C1 (configuration not stated)
inactive: Potency [1] | outcome [2] | outcome [3] | Potency [4] | Potency [5] | activity change, positive = activation [6] 2.44% | outcome [7] | Potency [8] | Potency [9]

O=C(O)CCNC(=O)c1ccc(N=Nc2ccc(O)c(C(=O)O)c2)cc1
inactive: outcome [10] | Potency [1] | outcome [3] | Potency [4] | outcome [7] | Potency [8] | Potency [9]

N#CC1(O)CCCCC1
inactive: outcome [10] | Potency [1] | outcome [3] | Potency [5] | activity change, positive = activation [6] 7.59% | outcome [7] | Potency [8] | Potency [9]

CCCCCN(CCCCC)C(=O)C(CCC(=O)O)NC(=O)c1ccc(Cl)c(Cl)c1 (configuration not stated)
inactive: outcome [10] | outcome [2] | Potency [4] | outcome [7] | Potency [9]

Nc1nc2c(ncn2CCC(CO)CO)c(=O)[nH]1
inactive: outcome [10] | Potency [1] | outcome [3] | Potency [4] | Potency [5] | activity change, positive = activation [6] -1.99% [at 42.5 µM] | outcome [7] | Potency [8] | Potency [9]

COC(=O)CCCC(=O)O
inactive: outcome [10] | Potency [1] | outcome [2] | outcome [7] | Potency [8] | Potency [9]

CC(C)c1ccc2oc3nc(N)c(C(=O)O)cc3c(=O)c2c1
active: activity change, positive = activation [6] 105% [at 42.5 µM]
inactive: outcome [10] | Potency [1] | outcome [3] | Potency [5] | outcome [7] | Potency [8] | Potency [9]

C1CCCCCCCCCCC1
inactive: activity change, negative = cytotoxicity [1] 3.97% [at 15.8 µM] | activation (H2AX phosphorylation) [2] 1.29% [at 31.6 µM] | activation [3] 0.351% [at 15.8 µM] | activity change, negative = cytotoxicity [4] 0.456% [at 31.6 µM] | activity, negative = inhibition [5] -2.47% [at 19 µM] | activity change, positive = activation [6] -0.61% [at 19 µM] | activity change, negative = cytotoxicity [7] 3.08% [at 15.8 µM] | cytotoxicity [9] -14.8% [at 15.8 µM]

NC(=O)c1ncn([C@@H]2O[C@H](CO)[C@@H](O)[C@H]2O)c1O
inactive: outcome [10] | Potency [1] | outcome [2] | Potency [4] | outcome [7] | Potency [8] | Potency [9]

O=C(O)c1ccccc1S
inactive: outcome [10] | Potency [1] | outcome [2] | Potency [4] | outcome [7] | Potency [8] | Potency [9]

CCCCCCCCCCCl
inactive: Potency [1] | outcome [2] | outcome [3] | Potency [4] | Potency [5] | activity change, positive = activation [6] 0.564% | outcome [7] | Potency [8] | Potency [9]
